SMILES strings stand for the structures. Unmarked numbers belong to inactive results. Results filed as inconclusive are left out. Calls of active or inactive are those of the source. Unless noted, calls come from the whole dose curve; as a rule, active = well fitted curve in the direction sought with a large enough effect in the repeat runs; inconclusive = weak or mixed curves; inactive = no such curve, though single readings can be large; an effect the other way counts as inactive or inconclusive.

A short description of assay [1]: qHTS assay to identify small molecule agonists of the estrogen receptor alpha (ER-alpha) signaling pathway in the presence of an antagonist - cell viability counter screen (AID 1259386).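 Note: series mostly up to about 92 µM; cells exposed to compounds for 22 h at 37 °C before the viability read; nearly all actives have a fitted effect of over 30% in size.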 A digest of the protocol: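 Cytotoxicity was measured in parallel with the ERE-luciferase agonist screen, in the same wells. The cells were VM7Luc4E2, which endogenously express ER-alpha, and treatment was with compounds plus 10.0nM ICI-182,780 for 22hr.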
Background: qHTS replaces the single test concentration by a dilution series.

Assay [2] addresses Progesterone receptor (Homo sapiens) (UniProt P06401). The assay can be described thus: qHTS assay to identify small molecule agonists of the progesterone receptor (PR) signaling pathway (AID 1346784; calls by dose curve; note: nearly all actives have a fitted effect of over 30% in size). A digest of the protocol: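 Fluorescence from LiveBLAzer B/G FRET substrate cleavage (2 hr, RT) reported PR activation in PR-UAS-bla HEK 293T cells treated 16 hr at 37C/5% CO2 with compounds; medium contained 2% charcoal-stripped FBS.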

Assay [3] is described as follows: qHTS assay to identify small molecule agonists of the progesterone receptor (PR) signaling pathway - cell viability counter screen (AID 1346799; calls by dose curve; note: nearly all actives have a fitted effect of over 45% in size). A digest of the protocol:
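In parallel with the beta-lactamase readout, cytotoxicity toward PR-UAS-bla HEK293T cells was measured by CellTiter-Glo luminescence following 16 hr compound incubation in 2% charcoal-stripped FBS medium.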

A short description of assay [4]: qHTS assay to identify small molecule antagonists of the TGF-beta/Smad signaling pathway - cell viability counter screen (AID 1346824). Note: nearly all actives have a fitted effect of over 50% in size. A digest of the protocol: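 SBE-bla HEK 293T cells, incubated overnight, then compound plus 0.25 ng/mL TGF-beta1 (stock added) for 5 hr at 37 C. Viability was read in the same wells by CellTiter-Glo luminescence after 30 min at room temperature.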

Assay [5] can be described thus: qHTS assay to identify small molecule agonists of the TGF-beta/Smad signaling pathway - cell viability counter screen (AID 1346829). Note: top concentration of the series differs between compounds; nearly all actives have a fitted effect of over 45% in size. Summed up: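 Same-well cytotoxicity: CellTiter-Glo added after the 2 hr room-temperature beta-lactamase substrate step, luminescence measured 30 min later; cells had 5 hr of compound at 37 C.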
Assay [6] is described as follows: qHTS assay to identify small molecule agonists of the TGF-beta/Smad signaling pathway (AID 1346859; active = well fitted activation curve with a large enough effect in the signal ratio in the repeat runs, not every such curve was filed as active; the % refers to the signal ratio; note: series mostly up to about 77 µM). A digest of the protocol:
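After overnight seeding, SBE-bla HEK 293T cells are dosed with compounds in DMSO and kept 5 hr at 37 C, 5% CO2. LiveBLAzer-type FRET substrate is then applied for 2 hr at room temperature.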

In assay [7] the target is Thyrotropin-releasing hormone receptor (Homo sapiens) (UniProt P34981). The assay can be described thus: qHTS assay to identify small molecule antagonists of the thyrotropin-releasing hormone receptor (TRHR) signaling pathway (AID 1346877; active = well fitted inhibition curve with a large enough effect in the repeat runs, not every such curve was filed as active; note: series mostly up to about 51 µM). Summed up: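 Antagonism is measured as suppression of the calcium response to 1 nM TRH in TRHR-HEK293 cells that have been dye-loaded for 2 h at 37 °C after overnight plating. Each compound is tested at 15 concentrations in triplicate.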

The target is the same in assay [8]. The assay can be described thus: qHTS assay to identify small molecule agonists of the thyrotropin-releasing hormone receptor (TRHR) signaling pathway (AID 1346891; calls by dose curve;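 note: HEK293 cells expressing TRHR with calcium dye readout; series mostly up to about 58 µM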). Summed up: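 Compounds were tested as agonists at 15 concentrations, in triplicate, on TRHR-Hek293 cells; calcium-sensitive dye fluorescence was recorded for 3 min following addition.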
Assay [9] is described as follows: Human pregnane X receptor (PXR) small molecule agonists, qHTS cell viability counter screen (AID 1346977). Note: nearly all actives have a fitted effect of over 50% in size. Note: potency is the fitted concentration of half-maximal effect. A digest of the protocol:
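Viability counter screen: CellTiter-Fluor signal in PXR-Luc HepG2 cells, 24hr compound exposure, 37C, 5% CO2.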

A short description of assay [10]: Caspase-3/7 induction in HepG2 cells by small molecules, qHTS assay (AID 1346978). Note: nearly all actives have a fitted effect of over 15% in size. A digest of the protocol:
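Wild-type HepG2 cells, 2,000/well, settled 5 hr at 37 C and 5% CO2, then compound-treated for 17 hr; caspase-3/7 activity read by luminescent Caspase-Glo 3/7 after 30 min at room temperature.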

Assay [11] in a line: Caspase-3/7 induction in CHO-K1 cells by small molecules, qHTS cell viability counter screen (AID 1346979). Note: nearly all actives have a fitted effect of over 35% in size. A digest of the protocol: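 Viability readout by fluorescence (CellTiter-Fluor) on wild-type CHO-K1 cells exposed for 16hr at 37C and 5% CO2 to compounds delivered in DMSO; reagent incubated 1hr before reading.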
Assay [12] can be described thus: Caspase-3/7 induction in CHO-K1 cells by small molecules, qHTS assay (AID 1346980). Note: nearly all actives have a fitted effect of over 15% in size. Summed up: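 Wild-type CHO-K1 cells exposed to compounds for 17hr at 37 C, 5% CO2. Caspase-3/7 activity then measured by Caspase-Glo 3/7 luminescence after 30min at room temperature.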
Assay [13] can be described thus: Caspase-3/7 induction in HepG2 cells by small molecules, qHTS cell viability counter screen (AID 1346981). Note: series mostly up to about 92 µM; nearly all actives have a fitted effect of over 30% in size. Summed up: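 Cell viability is measured as a cytotoxicity counter screen alongside the Caspase-Glo 3/7 readout in identical wells. Wild-type HepG2 cells are treated with test compounds for 16 hr at 37 C before CellTiter-Fluor addition and a 1-hr incubation.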

Assay [14] addresses Nuclear receptor subfamily 1 group I member 2 (Homo sapiens) (UniProt O75469). The assay can be described thus: Human pregnane X receptor (PXR) small molecule agonists, qHTS assay (AID 1346982). Note: nearly all actives have a fitted effect of over 35% in size. Note: potency is the fitted concentration of half-maximal effect. A digest of the protocol: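 Cells: HepG2 stably carrying PXR-Luc. Medium held 5% charcoal-stripped FBS. Compounds in DMSO added after 5 hr plating, incubated 24 hr, then luminescence quantified with ONE-Glo.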

The target of assay [15] is Cytochrome P450 2D6 (Homo sapiens) (UniProt P10635). The assay can be described thus: Cytochrome P450 Family 2 Subfamily D Member 6 (CYP2D6) small molecule antagonists: luciferase reporter qHTS assay (AID 1671196). For activity change, negative = inhibition: series mostly up to about 120 µM. Note: nearly all actives have a fitted effect of over 50% in size. Note: potency is the fitted concentration of half-maximal effect. Summed up:
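Enzyme and proluciferin substrate were first combined with test chemical for 10 min at room temperature. Adding NADPH regeneration solution started a 1 h reaction, stopped with luciferin detection reagent and read by luminescence 20 min later.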
On the technique in general: In a reporter assay the amount or activity of a reporter protein is the signal.

For assay [16], the target named is Nuclear receptor subfamily 1 group I member 2 (Rattus norvegicus) (UniProt Q9R1A7). The assay can be described thus: Rat pregnane X receptor (rPXR) activation by small molecules, qHTS assay (AID 1346983). Note: nearly all actives have a fitted effect of over 20% in size. The following applies: rPXR luciferase reporter cells, One-Glo luminescence, 24 h; max activation: stronger effect = higher value. Summed up: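 Cell-based rPXR activation assay: rPXR cells, 2,000 per well, rested 5hr at 37 C, then exposed to compounds in DMSO for 24 hr at 37 C. Luciferase activity read by One-Glo luminescence after 30 min at room temperature.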

Assay [17] has as its target Progesterone receptor (Homo sapiens) (UniProt P06401). The assay can be described thus: qHTS assay to identify small molecule antagonists of the progesterone receptor (PR) signaling pathway (AID 1346795; active = well fitted inhibition curve with a large enough effect in the signal ratio in the repeat runs, not every such curve was filed as active; the % refers to the signal ratio). Summed up:
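Fluorescence intensity measured 2 hr after adding beta-lactamase FRET substrate to PR-UAS-bla HEK293T cells that had been co-treated 16 hr with compound and 1 nM R5020 (final concentration) in 2% charcoal-stripped FBS.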

The nature of assay [18]: qHTS assay to identify small molecule antagonists of the progesterone receptor (PR) signaling pathway - cell viability counter screen (AID 1346798). For activity change, negative = cytotoxicity: series mostly up to about 92 µM. Note: nearly all actives have a fitted effect of over 50% in size. Note: potency is the fitted concentration of half-maximal effect. Summed up: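 CellTiter-Glo luminescence; PR-UAS-bla HEK293T, 3,000 cells/well; compound + R5020, 16 hr, 37C/5% CO2; 30 min RT before read.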
Assay [19] deals with Nuclear receptor subfamily 1 group I member 2 (Homo sapiens) (UniProt O75469). The assay can be described thus: CYP3A4 induction through human pregnane X receptor (PXR) by small molecules, qHTS assay (AID 1346984). Note: nearly all actives have a fitted effect of over 40% in size. Summed up:
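Quantitative HTS in DPX-2 cells, i.e. HepG2 transfected with PXR response element and CYP3A4-promoter luciferase. Compounds in DMSO incubated 24hr at 37C; then P450-Glo CYP3A4 substrate, 3uM final, 3hr; One-Glo luminescence.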

Assay [20] has the same target. The assay can be described thus: Human pregnane X receptor (PXR) activation by small molecules, qHTS assay (AID 1346985). Note: nearly all actives have a fitted effect of over 40% in size. Summed up: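 DPX-2 cells (HepG2 co-transfected with a PXR response element and a CYP3A4-promoter luciferase construct) were seeded at 2,000 per well, rested 5 hr at 37C, then exposed to DMSO-dissolved compounds for 24 hr. Activation was read as luciferase luminescence.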
% is set by controls: 0 for no effect and ±100 for the full control effect.

Chain of Progesterone receptor (Homo sapiens) (P06401 whole entry, looked up): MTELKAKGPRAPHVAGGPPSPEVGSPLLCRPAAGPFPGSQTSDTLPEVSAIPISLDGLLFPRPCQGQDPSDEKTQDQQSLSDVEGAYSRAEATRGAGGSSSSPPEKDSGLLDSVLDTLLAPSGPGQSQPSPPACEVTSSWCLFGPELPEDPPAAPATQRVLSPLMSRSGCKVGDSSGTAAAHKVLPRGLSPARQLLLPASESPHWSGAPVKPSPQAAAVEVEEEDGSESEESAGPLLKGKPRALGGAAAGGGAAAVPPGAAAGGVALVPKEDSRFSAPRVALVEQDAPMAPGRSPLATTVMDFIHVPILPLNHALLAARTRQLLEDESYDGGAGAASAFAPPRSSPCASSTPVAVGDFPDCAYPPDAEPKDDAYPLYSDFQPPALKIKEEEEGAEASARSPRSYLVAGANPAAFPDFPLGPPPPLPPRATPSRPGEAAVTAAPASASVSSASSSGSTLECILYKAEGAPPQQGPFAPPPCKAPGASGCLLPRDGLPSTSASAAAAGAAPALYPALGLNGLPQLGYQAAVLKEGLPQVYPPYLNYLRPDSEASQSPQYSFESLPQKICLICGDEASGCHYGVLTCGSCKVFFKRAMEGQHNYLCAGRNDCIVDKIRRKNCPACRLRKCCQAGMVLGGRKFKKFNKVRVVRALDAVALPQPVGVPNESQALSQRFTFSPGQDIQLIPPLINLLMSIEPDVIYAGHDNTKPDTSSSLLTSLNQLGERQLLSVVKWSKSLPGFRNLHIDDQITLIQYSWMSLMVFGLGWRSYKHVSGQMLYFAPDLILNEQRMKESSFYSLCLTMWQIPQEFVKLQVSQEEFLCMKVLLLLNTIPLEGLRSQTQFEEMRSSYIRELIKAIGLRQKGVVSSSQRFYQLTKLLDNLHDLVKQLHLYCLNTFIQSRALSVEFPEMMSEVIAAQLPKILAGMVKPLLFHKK
Chain of Nuclear receptor subfamily 1 group I member 2 (Rattus norvegicus) (Q9R1A7 whole entry, looked up): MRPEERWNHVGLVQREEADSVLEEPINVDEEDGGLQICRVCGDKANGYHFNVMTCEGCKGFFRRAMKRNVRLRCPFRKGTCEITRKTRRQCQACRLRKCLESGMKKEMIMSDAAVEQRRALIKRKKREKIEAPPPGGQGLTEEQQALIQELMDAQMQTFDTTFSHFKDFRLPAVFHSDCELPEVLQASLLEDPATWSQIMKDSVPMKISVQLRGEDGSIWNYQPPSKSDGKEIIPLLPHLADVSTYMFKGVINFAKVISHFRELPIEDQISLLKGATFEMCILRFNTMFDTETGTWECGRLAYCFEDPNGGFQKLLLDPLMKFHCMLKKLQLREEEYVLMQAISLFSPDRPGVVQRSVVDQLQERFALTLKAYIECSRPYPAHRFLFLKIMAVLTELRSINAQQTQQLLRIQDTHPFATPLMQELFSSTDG
Chain of Nuclear receptor subfamily 1 group I member 2 (Homo sapiens) (O75469 whole entry, looked up): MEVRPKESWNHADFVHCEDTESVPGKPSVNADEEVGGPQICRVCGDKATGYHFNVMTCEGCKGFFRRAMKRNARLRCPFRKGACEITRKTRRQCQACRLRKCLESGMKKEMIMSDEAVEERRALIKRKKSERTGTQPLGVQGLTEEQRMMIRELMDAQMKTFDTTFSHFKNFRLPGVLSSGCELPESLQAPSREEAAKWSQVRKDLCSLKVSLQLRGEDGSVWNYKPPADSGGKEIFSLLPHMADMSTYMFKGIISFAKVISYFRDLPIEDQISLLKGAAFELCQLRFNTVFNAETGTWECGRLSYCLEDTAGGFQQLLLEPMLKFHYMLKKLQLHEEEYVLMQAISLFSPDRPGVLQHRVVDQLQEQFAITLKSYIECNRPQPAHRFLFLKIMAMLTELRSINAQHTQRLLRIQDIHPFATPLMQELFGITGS
Chain of Thyrotropin-releasing hormone receptor (Homo sapiens) (P34981 whole entry, looked up): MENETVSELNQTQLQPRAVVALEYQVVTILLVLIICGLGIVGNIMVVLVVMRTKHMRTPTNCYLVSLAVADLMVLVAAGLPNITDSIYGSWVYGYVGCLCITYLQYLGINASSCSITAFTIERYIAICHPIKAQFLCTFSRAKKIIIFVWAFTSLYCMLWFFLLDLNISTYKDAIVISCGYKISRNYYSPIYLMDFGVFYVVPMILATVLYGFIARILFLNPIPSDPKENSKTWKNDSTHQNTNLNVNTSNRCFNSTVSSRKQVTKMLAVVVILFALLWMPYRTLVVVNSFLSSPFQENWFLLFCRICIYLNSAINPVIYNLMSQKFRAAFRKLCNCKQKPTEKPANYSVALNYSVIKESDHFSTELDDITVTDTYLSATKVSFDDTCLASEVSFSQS
Chain of Cytochrome P450 2D6 (Homo sapiens) (P10635 whole entry, looked up): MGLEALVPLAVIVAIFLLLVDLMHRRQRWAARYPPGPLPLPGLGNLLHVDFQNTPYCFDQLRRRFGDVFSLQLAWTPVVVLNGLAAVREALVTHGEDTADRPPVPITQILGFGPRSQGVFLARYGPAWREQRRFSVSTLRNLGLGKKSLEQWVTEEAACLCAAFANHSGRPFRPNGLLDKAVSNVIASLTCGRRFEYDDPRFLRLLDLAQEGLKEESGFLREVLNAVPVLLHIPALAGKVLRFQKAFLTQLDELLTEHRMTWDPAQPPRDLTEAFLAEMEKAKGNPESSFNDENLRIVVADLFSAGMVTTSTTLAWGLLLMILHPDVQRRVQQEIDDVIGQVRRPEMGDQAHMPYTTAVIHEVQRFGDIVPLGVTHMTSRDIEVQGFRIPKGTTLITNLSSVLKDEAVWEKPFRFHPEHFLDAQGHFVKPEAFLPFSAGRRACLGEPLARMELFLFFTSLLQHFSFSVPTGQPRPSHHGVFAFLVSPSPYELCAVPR

`C/C=C/C(=O)CC`: the activity change, negative = cytotoxicity in [1] is 2.64% [at 19 µM]; in assay [3], -14.3% [at 19 µM]; in assay [5], -6.07% [at 15.8 µM]; in assay [9] it was -29.3% [at 19 µM]; in assay [11], 0.0214% [at 19 µM]; in assay [13] it was -1.71% [at 19 µM]. For the same compound, the figures for the activation in assay [2], in [6] and in assay [8] were 0.707% [at 19 µM], 4.38% [at 15.8 µM] and -0.663% [at 11.8 µM], respectively. The viability change, negative = cytotoxic in assay [4] was -21.1% [at 15.8 µM]. Also, in [7], the activity, negative = inhibition was -0.562% [at 10.5 µM]. The caspase activation in assay [10] was 0.108% [at 19 µM]. Besides, in [12], the caspase-3/7 activation was 1.13% [at 19 µM]. Also, the Potency in assay [14] is 10.5 µM (active). Besides, the activity change, negative = inhibition in [15] was 0.0645% [at 23.6 µM].
Regarding `COS(=O)(=O)C(F)(F)F`, the Potency entry in [1], in assay [2], in [4], in assay [6], in assay [8] and in assay [9] was “inactive” each time. Moreover, the Potency result in assay [10], in assay [11], in assay [12], in assay [13], in assay [14] and in assay [15] was “inactive” each time. In addition, the call in assay [5] and in assay [7] was inactive.
In the case of `CN(C)CCCN1c2ccccc2Sc2ccccc21`, the Potency entry in assay [1], in assay [2], in assay [4], in [6], in [8] and in assay [10] was “inactive” throughout. Further, the Potency result in assay [12] and in assay [13] was “inactive” throughout. For the same compound, the compound was classed as inactive in [5] and in assay [7]. For the same compound, the Potency in [9] was 23.7 µM (active). In assay [16], the max activation is -2.41%.
`Cc1ncc(CO)c(C=O)c1O`: the Potency entry in assay [1], in assay [17], in assay [18], in assay [3], in [4] and in assay [6] was “inactive” each time. Moreover, the Potency entry in assay [8], in assay [9], in [10], in assay [11], in assay [13] and in [14] was “inactive” in each case. Moreover, the Potency result in [19], in [20] and in assay [15] was “inactive” throughout. Also, the compound was classed as inactive in assay [5] and in assay [7]. Moreover, in [16], the max activation was -0.222%.
Turning to `S=C([S-])NCCNC(=S)[S-].[Mn+2]`, the Potency result in assay [1], in assay [2], in assay [4], in [6], in assay [9] and in assay [10] was “inactive” each time. Further, the Potency result in assay [11], in assay [12] and in [13] was “inactive” throughout. In [5], the compound was called inactive. Moreover, the Potency in [14] was 30.6 µM (active).
`CN1C[C@H]2c3ccccc3Oc3ccc(Cl)cc3[C@@H]2C1`: the Potency result in assay [1], in assay [2], in assay [18], in assay [4], in [6] and in assay [8] was “inactive” each time. In addition, the Potency result in assay [10], in assay [11], in assay [12], in assay [13] and in [14] was “inactive” throughout. Also, the result in assay [5] and in [7] was inactive. Further, the Potency in [15] is 0.11 µM (active).
Consider `CCCNCC(O)COc1ccccc1C(=O)CCc1ccccc1` (stereo not given), for which the Potency result in assay [1], in [2], in assay [18], in assay [4], in assay [6] and in [8] was “inactive” each time. The Potency result in assay [10], in assay [12] and in assay [13] was “inactive” in each case. Besides, the outcome in [7] was inactive. Besides, the Potency in assay [9] was 29.8 µM (active).
Regarding `CC(=O)OC[C@H]1O[C@@H](n2ncc(=O)[nH]c2=O)[C@H](OC(C)=O)[C@@H]1OC(C)=O`, the Potency entry in assay [1], in [2], in [4], in assay [6], in [8] and in assay [10] was “inactive” each time. Moreover, the Potency entry in [13], in assay [14], in assay [19] and in assay [20] was “inactive” in each case. Further, the values for the Potency in assay [18] and in assay [15] were 2.37 µM (active) and 4.36 µM (active), respectively. For the same compound, the compound was called inactive in assay [5] and in assay [7]. The max activation in [16] is -1.15%.

For the origin of these results see PubChem BioAssay (Tox21).
